Hits are enriched below; roughly 2.6% of the tested compounds scored in any of these assays.
TROY NFkB inh = inhibitors of TROY-driven NF-kB signaling, primary screen, Q293 LMP1-TROYcd cells, NF-kB luciferase, uHTS; Q293 LMP1-TROYcd NF-kB luciferase reporter, 4 h; inhibition, % at 10 µM; 360,000 compounds, 0.98% hits;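 active = compounds whose plate-normalised and pattern-corrected inhibition of the luciferase reporter signal at the single screening dose is 50% or more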
EBV LMP1 NFkB = EBV LMP1-driven NF-kappaB luciferase reporter inhibitors, primary screen, cell-based, luminescence, single point; LMP1-induced NF-kappaB luciferase reporter cells; inhibition, % at 12.5 µM; 350,000 compounds, 0.69% hits; in the data active = inhibition above about 41%
LGR2 antag = inhibitors of bursicon-induced LGR2 CRE-luciferase signal, primary screen, cell-based, HEK293, CRE-luciferase reporter, bursicon stimulation; Drosophila bursicon receptor LGR2 (rickets); bursicon-stimulated, 4 h; inhibition, % at 9.99 µM; 380,000 compounds, 0.35% hits; AID 720647, 2013;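 active = drop in luminescence signal, shown as inhibition above about 50% in the replicate tests, limit read from the data, passing the limit was not always enough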;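 also: agonist challenge used bursicon conditioned medium at about half maximal strength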
TWEAK-Fn14 inh = inhibitors of TWEAK-Fn14 signaling, primary screen, luciferase reporter cells, uHTS; TWEAK-stimulated Fn14 reporter cells, luciferase luminescence, 8 h; inhibition, % at 10 µM; 360,000 compounds, 2% hits; AID 1159606, 2016; in the data active = inhibition above about 50%
aDG glyco act = activators of alpha-DG glycosylation, primary screen, uHTS, Pro5-aDG cells, AlphaScreen. 360,000 compounds, 0.22% hits. AID 624168, 2012. alpha-DG glycosylation AlphaScreen (IIH6); 0% Pro5, 100% B10-LARGE cell signal. activation, % at 10 µM;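 active = activation of at least 8% versus controls, or a plate z-score of at least 8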;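 also: Pro5 are CHO cells carrying HIG-tagged alpha-DG that lacks glycosylation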
HSP90 inh = HSP90 inhibitors, primary screen, cell lysate, luminescence; Heat shock protein HSP 90 (rabbit reticulocyte lysate; luciferase refolding); Rabbit reticulocyte lysate, luciferase refolding luminescence, 3 h; inhibition, % at 5.6 µM; 290,000 compounds, 0.91% hits; AID 1789, 2009;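 active = inhibition above the screen-wide mean plus 3 SD, computed separately per campaign, cut at about 16% in these data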;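 also: inhibitors lower the luminescence because luciferase stays unfolded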
Of the large screens only hits and unclear results are named; the others gave an inactive call.

COc1ccccc1N1CCN(c2nnc(-c3ccc(F)cc3)c3ccccc23)CC1	none
COc1ccc(OC)c(NC(=O)C(=O)NCCC2=CCCCC2)c1	TWEAK-Fn14 inh 77.8
C[C@H](CO)N1C[C@H](C)[C@@H](CN(C)C(=O)Cc2ccccc2)OCCCC[C@H](C)Oc2ccc(NC(=O)Cc3ccccc3)cc2C1=O	none (no result: TROY NFkB inh, EBV LMP1 NFkB, TWEAK-Fn14 inh, aDG glyco act, HSP90 inh)
CCOC(=O)c1sc(NC(=O)Nc2ccccc2)cc1C	none (no result: LGR2 antag)
COc1ccc(-c2oc(=O)c3cc(OC)c(OC)cc3c2/C=C/c2ccc(OC(C)=O)cc2)cc1	none (no result: HSP90 inh)
Cc1noc(C)c1CSCC(=O)Nc1nc(-c2ccc(F)c(F)c2)cs1	TROY NFkB inh 72, TWEAK-Fn14 inh 77 (no result: HSP90 inh)
CCOC(=O)c1sc(NC(=O)CNCc2cccnc2)c(C(=O)OCC)c1C	none
CCOC(=O)c1ccc(Oc2nc(N(C)C)nc(N(C)C)n2)cc1	none (no result: LGR2 antag)
Cc1cc2nc(NCCCO)n(CC(=O)c3cc(C(C)(C)C)c(O)c(C(C)(C)C)c3)c2cc1C	TWEAK-Fn14 inh 61.5 (no result: HSP90 inh)
O=C(Cc1cccnc1)N1CC2(C1)[C@H](c1ccccc1)[C@@H](CO)N2C(=O)C1CCC1	none (no result: TROY NFkB inh, EBV LMP1 NFkB, TWEAK-Fn14 inh, aDG glyco act, HSP90 inh)
Cc1ccccc1C1CCCN(C(=O)c2cc(COc3c(F)cccc3F)on2)C1 (configuration not stated)	TWEAK-Fn14 inh 85
O=C(CN1CCC(Cc2ccccc2)CC1)Nc1ccc2c(c1)OCCO2	none (no result: TROY NFkB inh, EBV LMP1 NFkB, LGR2 antag, TWEAK-Fn14 inh, aDG glyco act)
COc1ccc(-c2nnc(SCC(=O)/C(C#N)=C(\C)N)o2)cc1	TWEAK-Fn14 inh 65.4 (no result: LGR2 antag)
NS(=O)(=O)c1ccc(CCNc2nn3c(-c4cccc(OC(F)(F)F)c4)cnc3s2)cc1	TROY NFkB inh 72, TWEAK-Fn14 inh 94 (no result: EBV LMP1 NFkB, HSP90 inh)
CCN(CC)CCN1C(=O)c2ccccc2NC1c1ccc(N(C)C)cc1 (configuration not stated)	TWEAK-Fn14 inh 68 (no result: LGR2 antag)
O=C(Cc1ccc(Cl)cc1)NCC(=O)N1CCCCCC1	none
COc1ccc(-c2csc(NC(=O)Cc3ccccc3F)n2)cc1OC	none
Cc1[nH]n(-c2ccccc2)c(=O)c1C(C[N+](=O)[O-])c1ccc(Br)cc1 (configuration not stated)	none (no result: LGR2 antag)
O=C(Nc1ccc(Cl)c(Cl)c1)Nc1nc(-c2ccccc2)cs1	EBV LMP1 NFkB 56
O=C(c1cccc(NS(=O)(=O)c2ccccc2)c1)N1CCCC1	none
COC1=C(c2ccccc2)C(=O)c2ccccc2C1=O	none
CC(C)CNC(=O)COC(=O)C1c2ccccc2Oc2ccccc21	EBV LMP1 NFkB 66
O=C(NCc1cccs1)C1CC1	none
O=C(CCl)N1N=C(c2ccco2)CC1c1cccs1 (configuration not stated)	EBV LMP1 NFkB 66.0 (no result: LGR2 antag)
CC(=O)Oc1cc2cccc(OC(C)=O)c(=O)c2c(OC(C)=O)c1OC(C)=O	TWEAK-Fn14 inh 84.5 (no result: LGR2 antag)
CCOC(=O)/C(=C\c1cccnc1)C(=O)c1cc(C(C)=O)c(Nc2ccccc2)s1	TROY NFkB inh 85.7, TWEAK-Fn14 inh 106.1 (no result: LGR2 antag)
Cc1ccc(S/C=C\C(=O)c2ccccc2)cc1	TROY NFkB inh 53, TWEAK-Fn14 inh 88
COc1ccc(Nc2nnc(SCC(=O)/C=C3/N(C)c4ccccc4C3(C)C)s2)cc1	TWEAK-Fn14 inh 71
CCOc1ccc(C(=O)NCCn2cc(SCC(=O)Nc3cc(C)on3)c3ccccc32)cc1	TROY NFkB inh 56 (no result: LGR2 antag)
COc1ccc([C@H]2CC(=O)C=C(c3ccnc4ccc(Cl)cc34)C2)cc1	TWEAK-Fn14 inh 52 (no result: HSP90 inh)
COC(=O)C(=Cc1ccccc1[N+](=O)[O-])C(=O)OC	TWEAK-Fn14 inh 69
CC(C)c1ccc(-n2c(-c3ccccc3)c[n+]3c2CCc2ccccc2-3)cc1	TROY NFkB inh 59, LGR2 antag 54, TWEAK-Fn14 inh 84
COCCNC(=O)C(=O)Nc1cccc(Br)c1	none
Fc1ccc(-c2ncc3ccccn23)cc1	none
CC(=O)[C@@]1(O)CC[C@H]2[C@@H]3CCC4=CC(=O)CC[C@]4(C)[C@H]3[C@@H](O)C[C@@]21C	EBV LMP1 NFkB 55.5
O=[N+]([O-])c1cc([N+](=O)[O-])c2oc(-c3ccccc3)c(Br)c2c1O	TROY NFkB inh 68.6 (no result: LGR2 antag)
O=C(NCc1ccco1)C1CCN(C(=O)c2cc3sccc3n2Cc2ccc(Cl)cc2)CC1	TWEAK-Fn14 inh 50.4 (no result: LGR2 antag)
C[C@@H]1CN([C@H](C)CO)C(=O)c2cc(NC(=O)C3CC3)ccc2O[C@H]1CN(C)C(=O)Nc1cccc2ccccc12	none (no result: TROY NFkB inh, EBV LMP1 NFkB, TWEAK-Fn14 inh, aDG glyco act, HSP90 inh)
O=C(C[C@H]1C[C@H]2c3cc(NS(=O)(=O)c4ccc(F)cc4)ccc3O[C@H]2[C@@H](CO)O1)NCCc1ccccc1	none (no result: TROY NFkB inh, EBV LMP1 NFkB, TWEAK-Fn14 inh, aDG glyco act, HSP90 inh)
CC1CCN(S(=O)(=O)c2ccc(NC(=O)CCN3C(=O)C4CC=CCC4C3=O)cc2)CC1 (configuration not stated)	none (no result: HSP90 inh)
O=C1CN(S(=O)(=O)Cc2ccccc2)C[C@@H]2[C@H](c3ccc(C#CCC4CCCC4)cc3)[C@@H](CO)N12	none (no result: TROY NFkB inh, EBV LMP1 NFkB, TWEAK-Fn14 inh, aDG glyco act, HSP90 inh)
CCCNC(=O)C[C@@H]1CC[C@H]2[C@H](COc3ccc(NC(=O)C4CCOCC4)cc3C(=O)N2C)O1	none (no result: TROY NFkB inh, EBV LMP1 NFkB, TWEAK-Fn14 inh, aDG glyco act, HSP90 inh)
CCCCCC(NC(=O)C1CCN(C(=O)[C@@H](NS(=O)(=O)c2ccc(C)cc2)C(C)C)CC1)C(=O)O (some centres not stated)	none
Cc1cc(Br)cn2c(Cc3cccc(Cl)c3)c(-c3ccco3)nc12	TWEAK-Fn14 inh 68 (no result: EBV LMP1 NFkB, HSP90 inh)
CCOc1cc(/C=N\NC(=O)c2ccc(NC(=O)C(C)(C)C)cc2)ccc1OC(=O)c1ccc(C)cc1	none (no result: LGR2 antag)
CN1c2ccc(Br)cc2[C@H]2[C@H](CCN2C(=O)c2cccc(F)c2)[C@@H]1CO	none (no result: TROY NFkB inh, EBV LMP1 NFkB, TWEAK-Fn14 inh, aDG glyco act, HSP90 inh)
Cc1ccccc1Oc1cc(-n2ncc(Cl)c(Cl)c2=O)ncn1	TROY NFkB inh 90.4, EBV LMP1 NFkB 93.0, LGR2 antag 101.4, TWEAK-Fn14 inh 106.7
O=C(Nc1ccccc1)Nc1nc(-c2ccccc2)cs1	none
O=C(c1cccc(NS(=O)(=O)c2ccc(F)c(F)c2)c1)N1CCN(C(c2ccccc2)c2ccccc2)CC1	TWEAK-Fn14 inh 57 (no result: LGR2 antag)
CCOC(=O)c1ccc(Oc2nc(SC)nc(N(C)C)n2)cc1	TWEAK-Fn14 inh 73.5 (no result: TROY NFkB inh, LGR2 antag)

High-throughput results as filed in PubChem.
